About 83,000 compounds went through this panel and 20% of them were active in at least one assay; those are over-represented in the sample as a whole.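 The test compound was applied at a single concentration to cells in 96-well plates for 48 hours, and percent growth was recorded.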 Active and inactive are the calls of the source.

The assay concerns SR leukemia. Nature of the assay: NCI-60 one-dose screen, 48 h (100 = growth as untreated, 0 = no growth, -100 = all killed). The settings on record: 10 µM. The procedure:
Growth inhibition of the SR human tumor cell line is measured as a screen for anti-cancer activity. Cells are grown in 96 well plates and exposed to the test compound for 48 hours. Compounds are tested at a single concentration, which is 10^-5 M for most compounds. The reported endpoint is percent growth (GI% or GIPRCNT), where numbers from 0 - 100% represent growth inhibition, and numbers from -100% - 0 represent cell death. For example, a value of 40 represents 60% growth inhibition. A value of 0 means no net growth occurred over the course of the experiment. A value of -40 indicates 40% of cells at the beginning of the experiment died by the end of the experiment. A value of -100 means all cells are dead at the end of the experiment.
NCI-60 Human Tumor Cell Lines Screen was performed using the standard one-dose NCI protocol, which is described in more detail at https://dtp.cancer.gov/discovery_development/nci-60/default.htm.
Compounds with GIPRCNT values below 10 were considered active. Activity score was based on GIPRCNT using the following formula: […]
Score is 0 for GIPRCNT values of 100 or above, 50 for GIPRCNT values of 0, and 100 for GIPRCNT values of -100.
Consider `Fc1ccc(Nc2ccnc(N3CCN(c4ccnc5cc(Cl)ccc45)CC3)n2)cc1`, for which the growth was 31% (inactive).
With `Cc1ccc2nc3[nH]c(=O)[nH]c(=O)c3c(N)c2c1`, the growth is 95.6% (inactive).
On to `COc1ccccc1S(=O)(=O)Nc1ccc2c(c1)CN(C)C(=O)N2`, for which the growth was 36% (inactive).
As to `C[C@]12CC[C@H]3[C@@H](CC=C4C[C@@H](O)CC[C@@]43C)[C@@H]1CC[C@@H]2C(=O)C/C=N/O`, the growth is 91.6% (inactive).
Turning to `COc1cccc(C(=O)NNc2nc(N3CCN(C4CCCCC4)CC3)nc(N3CCN(C(c4ccccc4)c4ccccc4)CC3)n2)c1`, the growth was -16.1% (active).
Turning to `COc1c(-c2c3sc(=O)[nH]c3nc3c2c(=O)[nH]n3C(C)C)cc2c(c1OC)OCO2`, the growth was 84.9% (inactive).
On to `CCOC(=O)[C@@H](Cc1ccccc1)NC(=O)c1[nH]c2ccc(Cl)cc2c(=O)c1C`, for which the growth is 61.3% (inactive).
`O=C(O)c1cc(C(F)(F)F)cc(C(F)(F)F)c1`: the growth was 85.3% (inactive).
For the compound `Cc1cn(C(=O)/C(Cl)=C(/Cl)C(=O)O)c2ccccc12`, the growth was 101% (inactive).
On to `O=C1CC[C@@H](C(=O)N[C@H]2CSSC[C@@H](C(=O)NCCc3ccccc3)NC(=O)[C@H](Cc3ccccc3)NC(=O)[C@@H]3CCCN3C(=O)[C@@H]3CCCN3C2=O)N1`, for which the growth was 94.5% (inactive).
Consider `COc1ccc(Cn2cc3c(c2-c2cc(OC)c(OC)c(OC)c2)CCc2cnoc2-3)cc1[N+](=O)[O-]`, for which the growth is 22% (inactive).
For the compound `COc1cc(CSc2nc3ccc(C)cc3c(=O)n2-c2ccccc2)cc(OC)c1OC`, the growth was 20.3% (inactive).
Regarding `CCCCCc1cc[n+](CC(=O)c2ccc(Cl)cc2)cc1`, the growth was 86% (inactive).
For `CC(=O)Nc1nc(C)c(C(=O)N/N=C/c2cccn2C)s1`, the growth is 107% (inactive).
In the case of `COc1cc(CSc2nc3ccc(C)cc3c(=O)n2Cc2ccccc2)cc(OC)c1OC`, the growth is 18% (inactive).
To `Cc1cc(Nc2cccc(F)c2)nc(NCc2ccccc2)n1` belongs 23% (inactive); to `Nc1c(C(=O)Nc2ccccc2F)sc2nc3c(cc12)C(=O)CCC3`, 36.7% (inactive).
Take `CCCCCCCCCCCC(=O)NCCCN(C)C`: the growth was 2.57% (active).
The figure for `COc1ccccc1NC1=C(N2CCCCC2)C(=O)c2ccccc2C1=O` is 76.3% (inactive); for `Cc1ccc(NC(=O)/C=N/O)cc1C` it is 87% (inactive); for `Cc1noc(C)c1-c1ccc2nc(NC(=O)[C@H]3CCN(C#N)C3)cn2c1` it is 42.3% (inactive).
To `CCN(CC)CCn1c(=N)n(CC(O)c2ccc(Cl)c(Cl)c2)c2ccccc21` (stereo not given) belongs 26.4% (inactive); to `O=C(Nc1ccc(CN2CCOCC2)cc1)c1ccc(-c2cc(Cl)ccc2Cl)o1`, -12.9% (active).
To `O=C(c1ccccc1)C(Sc1ccccc1)c1ccccc1` (stereo not given) belongs 49.2% (inactive); to `CCOC(=O)C(=O)Cc1cccnn1`, 101% (inactive).
Turning to `COc1cccc(C2(C)Nc3ccccc3-c3nc4ccccc4n32)c1` (stereo not given), the growth was 87.7% (inactive).
As to `COc1cc(NS(C)(=O)=O)ccc1Nc1c2ccc(Cl)cc2nc2c(OC)cccc12`, the growth was -16.5% (active).
Take `COc1ccc(-c2csc(-c3cc(Cl)cc(Cl)c3Cl)n2)cc1`: the growth was 88.8% (inactive).
Consider `CCCCCCCOc1cccc(/C=C2/C(=O)N=C3SCCCN32)c1`, for which the growth is 47.9% (inactive).
To `Nc1nc2c(ncn2C2OC3COP(=O)(O)OC4C(COP(=O)(O)OC2C3O)OC(n2cnc3c(N)ncnc32)C4O)c(=O)[nH]1` (stereo not given) belongs 57.8% (inactive); to `COc1cccc2c1O/C(=C\c1ncc([N+](=O)[O-])n1C)C2=O`, 6.35% (active); to `COc1cc(C(=O)n2nc(N)c3c(C)cc(C)nc32)cc(OC)c1OC`, 13% (inactive).
As to `COC(=O)CCCCCCCCC(C)c1ccc(C(C)=O)cc1` (stereo not given), the growth was 94.2% (inactive).
In the case of `CCCCCCCCCCCCCCCCn1cc[n+](C)c1`, the growth was 15.2% (inactive).
In the case of `O=C1/C(=C/c2ccc([N+](=O)[O-])s2)Oc2ccc(Cl)cc21`, the growth is 1.07% (active).
With `CC(=O)N(O)c1ccc(/C=C/c2ccccc2)cc1`, the growth was 9.19% (active).
To `CCCCCCCC/C=C/CCCCCCCCC1=NCCN1CCO` belongs -8.86% (active); to `Cc1cc(C)c(C(=O)OC(C)CNC2CCCCC2)c(C)c1` (stereo not given), 81.6% (inactive).
To `N#Cc1c(-c2ccccc2)nc(SCC(=O)N2CCOCC2)[nH]c1=O` belongs 90.1% (inactive); to `CCOC(=O)c1ccc(NC(=O)Nc2nncs2)cc1`, 9.88% (active).
